# Most compounds without a hit are left out; they make up all but 19% or so of the library.
# DT40 TDP1 CPT: growth inhibition of DT40 Tdp1-/-;hTDP1 cells with camptothecin (screen for TDP1 inhibitors); chicken DT40 Tdp1-/-;hTDP1 cells + 20 nM CPT, ATP luminescence, 48 h; Potency, µM (titrated, usually from 46.2 µM), inactives show at the highest dose activity change, negative = growth inhibition, actives largely listed as inhibitors; actives 12% (n = 420,000); AID 686979; also: nearly all actives have a fitted effect of over 55% in size
#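 Chicken DT40 Tdp1-/- cells complemented with human TDP1, 400 cells/well, exposed to compounds plus 20 nM camptothecin for at least 48 h at 37 C; viability read as ATP content by CellTiter-Glo luminescence.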
# KB-V1 cytotox: KB-V1 MDR subline cytotoxicity | KB-V1 MDR cells viability, CellTiter-Glo, 72 h | Potency, µM (series often up to 46.1 µM), actives largely listed as cytotoxic | actives 3.4% (n = 400,000); also: nearly all actives have a fitted effect of over 60% in size
#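 qHTS viability screen in drug-selected KB-V1 MDR cells: 72 h compound treatment at 37 degrees C, ATP luminescence end point.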
# HT1080 IDH1KD tx: toxicity to HT-1080 IDH1 knockdown cells (counter line); HT-1080 IDH1 knockdown viability, ATP luminescence, 48 h; Potency, µM (series often up to 46.1 µM), without a hit: at the highest dose activity, negative = toxicity, most hits filed as cytotoxic; actives 2% (n = 360,000); AID 686971;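 also: 0% = DMSO wells and -100% = cell-free medium wells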
#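 IDH1KD HT-1080 cells, 750/well, RPMI + 5% FBS; compound pinned after 2 h settling; 48 h, 37 °C; CellTiter-Glo luminescence; % activity normalised to DMSO and no-cell wells; curves fitted, classed by r2 and efficacy.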
# DT40 TDP1 no CPT: qHTS for Inhibitors of human tyrosyl-DNA phosphodiesterase 1 (TDP1): qHTS in cells in absence of CPT | DT40 Tdp1-/- hTDP1 cells, no CPT, ATP luminescence, 48 h | Potency, µM (highest dose often 46.2 µM), without a hit: at the highest dose activity change, negative = growth inhibition, usual class: inhibitors | actives 15% (n = 420,000) | AID 686978, 2013; also: nearly all actives have a fitted effect of over 55% in size
#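 Seeded 400 DT40-hTDP1 cells/well (vehicle DMSO, no 20 nM CPT); pinned compounds; ≥48 hr at 37 °C; CellTiter-Glo luminescence as viability measure.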
# KB-3-1 tox: kills parental KB-3-1 adenocarcinoma cells. KB-3-1 viability, CellTiter-Glo ATP luminescence, 72 h. actives 1.4% (n = 400,000). Potency, µM (titrated, usually from 46.1 µM), hits mostly cytotoxic; also: nearly all actives have a fitted effect of over 60% in size
#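 Cytotoxicity measured as CellTiter-Glo luminescence after 72 h at 37 C. Compound titrations were pinned onto drug-naive KB-3-1 parental adenocarcinoma cells grown in DMEM with 10% FBS, and normalized data fitted to concentration-response curves.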
# HT1080-NT tox: kills 2HG-producing HT-1080-NT fibrosarcoma cells | HT-1080-NT fibrosarcoma viability, CellTiter-Glo ATP luminescence, 48 h | Potency, µM (series often up to 46.1 µM), for the others: at the top dose activity, negative = less viability, most hits filed as cytotoxic | actives 1.6% (n = 360,000);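 also: NT is the 2HG producing partner of a matched IDH1 knockdown line; 0% = DMSO-treated cells and -100% = media-only wells without cells; nearly all actives have a fitted effect of over 55% in size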
#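 Read-out is CellTiter-Glo luminescence after 10 minutes at room temperature, following 48 hours' compound treatment of HT-1080-NT cells (750 cells/well, RPMI, 5% FBS, 37 degrees C).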
# Starred values were filed as active, the others as inactive; i = inactive; ? = inconclusive; . = no result given; [ ] = dose if it differs, or a comment. Calls follow the shape of the dose curve; as a rule, active = well fitted curve in the direction sought with a large enough effect; inconclusive = small, poorly fitted or top-dose-only effect, or another doubt; inactive = no such curve, though single readings can be large; an effect the other way counts as inactive or inconclusive. Unless noted, % is scaled to controls: 0 for no effect and ±100 for the full control effect; potency is read from the fitted curve at half-maximal effect.
SMILES,DT40 TDP1 CPT,KB-V1 cytotox,HT1080 IDH1KD tx,DT40 TDP1 no CPT,KB-3-1 tox,HT1080-NT tox
O=C(CSc1ccc(-c2ccco2)nn1)c1ccc(F)cc1,-29.3%,25.9µM*,-1.0%,-28.0%,i,17.3%
CC(=O)NC(c1ccc(F)c(F)c1)c1nc(-c2cccc(F)c2)cs1 (stereo not drawn),20.6µM*,i,-4.7%,-25.9%,i,7.3%
O=C(OCCc1ccccn1)c1cccc([N+](=O)[O-])c1,0.5%,i,7.4%,-4.0%,i,-3.4%
COc1ccc(Cl)cc1NC(=O)CN(c1cccc(C)c1C)S(=O)(=O)c1ccccc1,23.1µM*,i,.,23.1µM*,i,.
COc1nc(NC(=O)c2ccc(F)cc2)nc(OC)c1-c1ccccc1,-0.8%,?,?,-27.4%,?,?
COc1cccc2cc(C(=O)OC(C)C(=O)c3ccc(C)cc3)c(=O)oc12 (stereo not drawn),-14.7%,i,11.5%,25.0%,i,19.2%
Cc1ccc(-n2c(=O)[nH]c3c(C(N)=O)nc(C(C)C)nc32)cc1,-25.7%,i,-4.5%,?,i,-4.8%
Cc1ccnc(SCCn2c(N3CCC(C)CC3)nc3c2c(=O)n(C)c(=O)n3C)n1,?,i,4.0%,23.1µM*,i,-1.4%[9.24 µM]
CC1(C(=O)NS(=O)(=O)c2ccccc2OC(F)(F)F)CCN1C(=O)Cc1ccccc1 (stereo not drawn),0.6%,i,0.3%,-9.8%,i,25.9%
Cc1[nH]nc(Nc2ccc(Br)cc2)c1[N+](=O)[O-],20.6µM*,i,-2.8%,18.4µM*,i,-0.3%
Cc1ccc(C(C)C)cc1OCC(=O)NC1CCCCCCC1,18.4µM*,?,-5.5%,?,i,-0.1%
CC(=O)NC(c1ccc(F)c(F)c1)c1nc(-c2ccncc2)cs1 (stereo not drawn),18.4µM*,i,-3.0%,14.6µM*,i,-0.8%
Cc1ccc(S(=O)(=O)Oc2ccc(N3C(=O)C4C5CCC(C5)C4C3=O)cc2)cc1 (stereo not drawn),4.11µM*,i,-11.1%,23.1µM*,i,-8.9%
CS(=O)(=O)N(CC(O)CON=C1c2ccccc2-c2ccccc21)c1ccc(F)cc1 (stereo not drawn),-22.0%,i,?,?,i,?
Fc1cccc(NCc2cccn2-c2nnc(N3CCOCC3)s2)c1,?,i,.,?,i,.
Cc1ccc(-n2c(C)cc(C(=O)CN3CCOCC3)c2C)cc1C,20.6µM*,?,-1.3%,?,i,-2.2%
CCOC(=O)C1(CCOC)CCN(Cc2nc(C(C)C)cs2)CC1,?,?,0.7%,25.9µM*,i,4.2%
Cc1ccc(CN(C)C(=O)COC(=O)CSc2ccc([N+](=O)[O-])cc2)cc1,?,i,13.0%,16.4µM*,i,20.7%
Cc1ccc(Nc2c(-c3ccc(C)cc3)nc3c(C)cccn23)cc1,14.6µM*,i,.,?,i,.
O=C(Cc1cccs1)N(c1ccc(F)cc1)C1(C(=O)NC2CCCCC2)CCCC1,?,i,0.3%,23.1µM*,i,-0.3%
CC(C)c1nn2c(=O)cc(COC(=O)c3cccs3)nc2s1,2.2%,i,.,4.0%,i,.
O=C(NC12CC3CC(CC(C3)C1)C2)N1CCN(c2nc(-c3ccccc3)cs2)CC1,?,i,0.5%,18.4µM*,i,-1.5%
CC(C)(C)C1CCc2oc3ccc(NS(=O)(=O)c4ccc(C(=O)O)cc4)cc3c2C1 (stereo not drawn),-1.7%,.,.,-10.0%,.,.
CCOC(=O)Cn1nc(/C=C/c2ccccc2)ccc1=O,-18.6%,?,-2.3%,-16.3%,i,0.4%
CCOc1ccc(CCNC(=O)c2cc3c(=O)n(C)c4ccccc4c3s2)cc1OCC,-29.3%,i,.,?,i,.
SMILES,DT40 TDP1 CPT,KB-V1 cytotox,HT1080 IDH1KD tx,DT40 TDP1 no CPT,KB-3-1 tox,HT1080-NT tox
COC(=O)c1ccc(CSc2nnc(-c3c[nH]c4ccccc34)n2-c2ccccc2)cc1,20.6µM*,i,-22.2%,16.4µM*,?,-2.5%
c1ccc(OCc2nn3c(Cn4cnc5ccccc54)nnc3s2)cc1,16.4µM*,?,-4.6%,?,i,-6.5%
CCN1CCSc2ccc(C(=O)NCc3ccc(OC)cc3)cc21,-65.4%,.,.,?,.,.
Fc1ccc(Nc2ccnc(Nc3ccc(F)cc3)n2)cc1,16.4µM*,14.6µM*,?,18.4µM*,i,?
O=C(c1ccc(OC2CCN(CCCc3ccccc3)CC2)cc1)N1CCCC1,-28.5%,i,-8.4%,-6.8%,i,-11.8%
COc1cccc(CNC(=O)C(NS(=O)(=O)c2cccs2)C(C)C)c1 (stereo not drawn),-9.4%,i,.,-16.9%,i,.
COc1ccccc1NC(=S)NCc1ccc2c(c1)cc(C)n2C,16.4µM*,i,-24.1%,23.1µM*,i,2.4%
O=C1C(=O)N(CCCn2ccnc2)C(c2ccc([N+](=O)[O-])cc2)/C1=C(\O)c1ccc2c(c1)OCCO2 (stereo not drawn),-2.7%,i,1.2%,-25.8%,i,-3.1%
c1ccc(-c2csc(N3CCOCC3)n2)cc1,-21.5%,i,-1.0%,-7.4%,i,24.7%
O=C(N/N=C/C(Br)=C/c1ccccc1)c1ccc([N+](=O)[O-])cc1,4.11µM*,i,1.7%,4.11µM*,i,1.9%
Cc1ccc(-c2csc(NC(=O)C3CSC4(C)CCC(=O)N34)n2)cc1 (stereo not drawn),-7.7%,?,4.3%,-22.3%,i,6.2%
COc1ccc(C(=O)C(C)Oc2cccc(NC(=O)c3cccc([N+](=O)[O-])c3)c2)cc1 (stereo not drawn),?,2.31µM*,8.3%,20.6µM*,i,4.3%
CN(C)c1ccc(N=Nc2ccccc2C(=O)OCC(=O)Nc2ccccc2C(F)(F)F)cc1,?,i,-4.9%,23.1µM*,i,-0.1%
COc1ccccc1N(O)C1CC(=O)N(c2ccc(Br)cc2)C1=O (stereo not drawn),18.4µM*,i,-13.1%,?,i,-3.8%
COc1ccc(/C=N/n2c(=O)[nH]c3c([nH]c4ccc(C)cc43)c2=O)cc1CN1CCOCC1,?,i,-1.8%,?,i,5.1%
CC(C)OC(=O)N(C)C[C@@H]1OCc2cnnn2CCCC(=O)N([C@H](C)CO)C[C@H]1C,3.4%,?,1.9%,-1.3%,i,2.1%
O=C(N/N=C/c1cc([N+](=O)[O-])ccc1O)c1ccc2c(c1)OCCO2,2.06µM*,?,?,1.46µM*,?,-26.1%

# Bioassay records from PubChem.
